From PubChem BioAssay
Shown is part of a subset that was picked to be rich in hits.
Methyltransferases – Primary Screen for Target Class Profiling of Small Molecule Inhibitors of Methyltransferases; purified enzyme, MTase-Glo SAH luminescence; stronger effect = lower value; calls only at 40 µM; hit rate 3.9% among 25,000; AID 1745853, 2022; call rule not given here
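Each enzyme was assayed with SAM and its substrate. SAH formation detected by MTase-Glo luminescence; single-point 40 uM screen[…].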
* = called active by the depositor; ! = not confirmed by another sample. On the % scale 0 is the no-effect control and ±100 the full control effect.

Results for C[C@@H]1O[C@@H](O[C@H]2[C@@H]3C=CO[C@@H](O[C@@H]4O[C@H](CO)[C@@H](O)[C@H](O)[C@H]4O)[C@@H]3[C@@]3(CO)O[C@@H]23)[C@H](O)[C@H](OC(=O)/C=C/c2ccccc2)[C@H]1O ?
Methyltransferases: inactive

How did C=C1C(=O)O[C@@H]2/C=C(/C)CC3C=C(C[C@H](OC(=O)/C(C)=C\C)[C@@H]12)C(=O)O3 (some centres not stated) do in these assays?
Methyltransferases: inactive

What do the screens show for `CC(C)NC(=O)c1ccc2c(=O)n(C(C)C)c3nn(CC(=O)NCc4ccc(Cl)cc4)c(=O)n3c2c1`?
Methyltransferases: inactive

What do the screens show for `CC1(C)CCC2(C(=O)OC3OC(COC4OC(CO)C(O)C(O)C4O)C(O)C(O)C3O)CCC3(C)C(=CCC4C5(C)CCC(OC6OCC(O)C(O)C6O)C(C)(C)C5CCC43C)C2C1O` (configuration not stated)?
Methyltransferases: inactive

What do the screens show for `COc1ccc(NC(=O)N2CCCC(CN3CCC(C)CC3)CC2)cc1` (configuration not stated)?
Methyltransferases: inactive

How did CCN(CC)CCNC(=O)CCc1nnc2n(Cc3ccc(Cl)cc3)c(=O)c3ccccc3n12 do in these assays?
Methyltransferases: active

What do the screens show for `O=C(CSc1nnc2n(Cc3ccccc3)c(=O)c3ccccc3n12)Nc1ccccc1F`?
Methyltransferases: inactive

How did CC1(C)CCCC2(C)C(C(=O)O)=CCC12 (configuration not stated) do in these assays?
Methyltransferases: inactive

Results for CC(C)n1c(=O)c2ccc(C(=O)NC3CCCCC3)cc2n2c(=O)n(CC(=O)c3ccc(F)cc3)nc12 ?
Methyltransferases: inactive

Results for COc1cc(-c2cc(-c3cccc(O)c3)cnc2N)cc(OC)c1OC ?
Methyltransferases: inactive

How did CC(C)(C)c1cc2n(n1)CC(C)(C(=O)NC1CCCCCC1)N(c1ccc(F)cc1)C2=O (configuration not stated) do in these assays?
Methyltransferases: inactive

Results for CCOc1ccc(NC(=O)N2Cc3c(sc4c3CCCC4)-n3cccc3C2c2ccc(F)cc2)cc1 (configuration not stated) ?
Methyltransferases: inactive

What do the screens show for `COc1ccc(CCNC(=O)CCc2nnc3n(Cc4ccccc4Cl)c(=O)c4ccccc4n23)cc1OC`?
Methyltransferases: inactive

What do the screens show for `COc1ccc(N2C(=O)c3ccc(-c4ccco4)n3CC2(C)C(=O)NC2CCCC2)cc1` (configuration not stated)?
Methyltransferases: inactive

How did CC1=C(CCC(C)O[C@@H]2O[C@H](CO)[C@@H](O)[C@H](O)[C@H]2O)C(C)(C)CCC1=O (some centres not stated) do in these assays?
Methyltransferases: active

How did CCC(C)NC(=O)c1ccc2c(=O)n(C)c3nn(CC(=O)Nc4ccc(C)cc4)c(=O)n3c2c1 (configuration not stated) do in these assays?
Methyltransferases: inactive

What do the screens show for `O=C(CCCc1nnc2n3nc(-c4ccccc4)nc3c3ccccc3n12)N1CC=C(c2ccccc2)CC1`?
Methyltransferases: inactive

How did CC1(C(=O)NC2CCCCCC2)Cn2c(cc3occc32)C(=O)N1Cc1cccnc1 (configuration not stated) do in these assays?
Methyltransferases: inactive

What do the screens show for `COc1ccc2[nH]cc(C(=O)Cn3nc4n(Cc5ccccc5)c(=O)c5ccccc5n4c3=O)c2c1`?
Methyltransferases: inactive

How did CCCSCCCN1C(=O)c2cc3occc3n2CC1(C)C(=O)NC1CCC(C)CC1 (configuration not stated) do in these assays?
Methyltransferases: inactive

How did CN(C(=O)Cn1nc2n(C)c(=O)c3ccc(C(=O)NC4CCCC4)cc3n2c1=O)c1ccc(F)cc1 do in these assays?
Methyltransferases: inactive

What do the screens show for `Cn1cc(-c2cnn3c(N)c(Br)c([C@@H]4CCCNC4)nc23)cn1`?
Methyltransferases: active

What do the screens show for `Cc1cccc(CNC(=O)C2(C)Cn3cnc(C(=O)N4CCCC4)c3C(=O)N2C2CC2)c1` (configuration not stated)?
Methyltransferases: inactive

What do the screens show for `C=CC(=O)N1CCC[C@@H](n2nc(-c3cccc(C(=O)Nc4ccc(C(C)C)c(C)c4)c3)c3c(N)ncnc32)C1`?
Methyltransferases: inactive

How did COC(=O)c1ncn2c1C(=O)N(CCC1=CCCCC1)C(C)(C(=O)NCc1ccccc1)C2 (configuration not stated) do in these assays?
Methyltransferases: inactive

Results for CCCCOc1cc2oc(=O)cc(-c3ccccc3)c2cc1Cl ?
Methyltransferases: inactive

Results for Clc1ncoc1-c1c[nH]c2ccccc12 ?
Methyltransferases: inactive

How did COc1cccc(C2c3cccn3-c3sc4c(c3CN2C(=O)Nc2cc(F)ccc2F)CCCC4)c1 (configuration not stated) do in these assays?
Methyltransferases: inactive

Results for Cc1ccc(CNc2ncnc3ccc(-c4ccc(CO)o4)cc23)o1 ?
Methyltransferases: active

What do the screens show for `CC1(C(=O)NC2CCCCC2)Cn2c(cc3occc32)C(=O)N1Cc1ccc(Cl)cc1` (configuration not stated)?
Methyltransferases: inactive

How did C=C(C)C(=O)O[C@H]1C[C@@](C)(O)C(=O)CC(O)/C(C)=C\[C@H]2OC(=O)C(=C)[C@H]12 (some centres not stated) do in these assays?
Methyltransferases: inactive
